# Source: PubChem BioAssay (NCI)
# Compounds without any hit were thinned out: in the full panel of roughly 83,000, 20% have a hit.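 48-hour exposure, single concentration, 96-well plates; percent growth endpoint where 0 means no net growth. Active: below 10.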 A number with no mark means an inactive call. Active and inactive are the calls of the source.
# How the values were obtained:
# Assay in all cases: NCI-60 one-dose screen, 48 h (100 = growth as untreated, 0 = no growth, -100 = all killed)
# Settings in all cases: 10 µM unless noted
# T-47D breast = test system: T-47D breast
# BT-549 breast = test system: BT-549 breast
# MDA-MB-435 melanoma = test system: MDA-MB-435 melanoma
# MCF7 breast = test system: MCF7 breast
# HCT-116 colon = test system: HCT-116 colon
# HCC-2998 colon = test system: HCC-2998 colon
# KM12 colon = test system: KM12 colon
# SW-620 colon = test system: SW-620 colon
Structure (SMILES),growth (T-47D breast),growth (BT-549 breast),growth (MDA-MB-435 melanoma),growth (MCF7 breast),growth (HCT-116 colon),growth (HCC-2998 colon),growth (KM12 colon),growth (SW-620 colon)
CCN(CC)c1ccc2c(c1)Oc1nc(N)c(C#N)c(N)c1C2Sc1ccc(F)cc1 (stereo unspecified),-35% (active),56.1%,-17.5% (active),-85.5% (active),-81.4% (active),-90.9% (active),-74.1% (active),
NC(N)=Nc1ccc(Nc2cccc(Nc3ccc(Cl)c(C(F)(F)F)c3)c2)cn1,23.8%,67.8%,30.4%,,16.1%,9.32% (active),-38.3% (active),
CC(=O)Nc1cccc(Nc2nc(N[C@@H](C)c3ccccc3)c3ccccc3n2)c1,58.4%,,-48.9% (active),8.63% (active),6.47% (active),-6.49% (active),22.9%,20.4%
C=CCn1c(SCC(=O)Nc2ccc(C(=O)/C=C/c3ccc(C)cc3)cc2)nnc1-c1c[nH]c2ccccc12,70%,,96.7%,20.2%,-2.08% (active),102%,96.6%,96.9%
Cn1ccnc1C(=O)/C=C/c1ccc(CNC(=O)c2ccc(S(F)(F)(F)(F)F)cc2)cc1,25%,35.6%,55.5%,,-17.1% (active),11.5%,13%,
NC(=O)c1c(NC(=O)c2ccc(F)cc2F)sc2c1CCC(=O)C2,32.9%,,74.1%,51.8%,11.3%,89.5%,17.2%,19.1%
Cn1ccnc1C(=O)/C=C/c1ccc(CNC(=O)c2ccc(F)cc2)cc1,33.4%,43.2%,44.1%,,13.2%,35.9%,22.1%,
CC1(C)CC[C@]2(CN)CC[C@]3(C)C(=CC[C@@H]4[C@@]5(C)CCCNC(C)(C)[C@@H]5CC[C@]43C)[C@H]2C1,78.3%,,97.3%,85.7%,90.6%,45.9%,101%,102%
CS(=O)(=O)Nc1cc(-c2ccc3ncc(C#N)c(NCc4ccccc4)c3c2)cnc1Cl,0.176% (active),,-6.33% (active),6.39% (active),4.12% (active),4.93% (active),8.53% (active),4.13% (active)
CCNC(=O)N1CCc2cc(OC)c(OCCc3ccc(OC)nc3)cc2C1c1ccc(OC)cc1C (stereo unspecified),49%,29.2%,15%,22.2%,14.4%,42.8%,21.2%,
O=C(CSc1nc2ccccc2c(=O)n1-c1ccc(Cl)cc1)N/N=C/c1ccc(N2CCCCC2)cc1,74.6%,,86.9%,67.5%,36.9%,118%,96.4%,65.9%
C=CCn1c(SCC(=O)Nc2ccc(C(=O)/C=C/c3cc(OC)c(OC)c(OC)c3)cc2)nnc1-c1c[nH]c2ccccc12,49%,47.2%,5.25% (active),-30.8% (active),-66.1% (active),-28% (active),30.4%,
O=C1Nc2ccccc2/C1=C/c1ccc(CO)n1-c1ccc(Cl)cc1,62.9%,55.3%,-25.5% (active),,23.8%,78.3%,13.4%,
Cc1nc(-c2ccccc2O)ccc1C(=O)N=Nc1c(O)[nH]c2ccc(Br)cc12,88.9%,102%,102%,91%,99.1%,123%,98.3%,
CN(C)CCNC(=O)c1ccc(-c2nc3ccc4[nH]ncc4c3c3c2CCC3)cc1,32.8%,,22.2%,1.36% (active),2.43% (active),2.85% (active),4.08% (active),3.38% (active)
CCNC(=O)Oc1ccc(/C(=C(/C)c2ccccc2)c2ccc(OCCN3CCCCCC3)cc2)cc1,2.6% (active),-3.35% (active),-35.5% (active),,-78% (active),25.3%,5.22% (active),
c1cn2c(ccc3nc(-c4cn[nH]c4)c4c(c32)CCCC4)n1,45.4%,,34.9%,60.9%,48.7%,87.2%,74.9%,61.2%
O=C(Nc1ccc2c(ccn2Cc2ccccn2)c1)c1ccnnc1,97.9%,,98.3%,102%,93.2%,120%,99.4%,101%
CC(=O)c1nnn(-c2c(C(=O)n3nc(C)cc3C)sc(=S)n2-c2ccccc2)c1C,113%,,108%,89.2%,104%,114%,104%,112%
CC(=O)N1C(=S)NC(=O)C1CC(C)C (stereo unspecified),100%,,103%,97.7%,106%,108%,101%,102%
C#CCOc1ccc(/C=N\Nc2nc(-c3ccc(C)cc3)cs2)cc1OC,61.7%,,91.6%,62.5%,88%,101%,85.6%,95.4%
CCCn1cnc2c(c1=N)C(c1ccc(F)cc1)c1sc3c(CC)cccc3c1O2 (stereo unspecified),72.7%,,-25.2% (active),18.1%,7.53% (active),24.2%,10.7%,17.7%
COC[C@]12CCC(C)(C)C[C@H]1C1=CC[C@@H]3[C@@]4(C)CCCNC(C)(C)[C@@H]4CC[C@@]3(C)[C@]1(C)CC2,28.8%,,-76.3% (active),-71% (active),-89.6% (active),-91.2% (active),-25.6% (active),-61.6% (active)
CCC1=Cc2cc(OC)ccc2OC12C=Cc1cc(OC)ccc1O2 (stereo unspecified),52.8%,,-28.5% (active),15.3%,14.2%,22.9%,19.3%,28.3%
COc1cc(-c2nn(C(C)(C)C)cc2-c2ccnc(NCCCNS(=O)(=O)c3ccc(F)cc3)n2)ccc1Cl,85.1%,,75%,74.3%,56.1%,108%,78.5%,95.9%
CCCCCc1ccc(S(=O)(=O)Nc2cccc(-c3csc(NC(=O)CCCCCN4CCN(C)CC4)n3)c2)cc1,43.7%,,-33.8% (active),-1.18% (active),-36.2% (active),-18% (active),57.4%,-27.1% (active)
O=C(NNc1nc2cc(F)ccc2n2c(CO)ccc12)c1cnccn1,11.7%,,27.3%,8.73% (active),17.7%,44.5%,22.2%,21.3%
CC(=O)Nc1cccc(Nc2nc(N[C@H](C)c3ccccc3)c3ccccc3n2)c1,78.8%,,24.3%,27.8%,31%,88.7%,55.9%,61.5%

Structure (SMILES),growth (T-47D breast),growth (BT-549 breast),growth (MDA-MB-435 melanoma),growth (MCF7 breast),growth (HCT-116 colon),growth (HCC-2998 colon),growth (KM12 colon),growth (SW-620 colon)
COc1ccc(S(=O)(=O)NCCCNc2nccc(-c3cn(C(C)(C)C)nc3-c3ccc(Cl)c(OC)c3)n2)cc1,77.3%,,89.6%,82.4%,66.6%,124%,93%,99.3%
COc1ccc(C2c3sc4c(C)cccc4c3Oc3nc(CC(=O)Nc4ccccc4)[nH]c(=O)c32)cc1 (stereo unspecified),84.4%,,33.7%,55.6%,73.6%,93.8%,92.7%,74.9%
C=CC(=O)N1CC=C(c2cc3c(N[C@H](C)c4ccccc4)ncnc3[nH]2)CC1,71.6%,,95%,75.5%,86.1%,89.6%,98.9%,87%
Cc1cccc2c3c(sc12)C(c1ccc(F)cc1)C(C#N)=C(/N=C/c1ccc(Cl)cc1)O3 (stereo unspecified),56.7%,,-12.4% (active),14.1%,2.26% (active),5.44% (active),15.7%,19.6%
COc1ccc(Cn2cc3c(c2-c2cc(OC)c(OC)c(OC)c2)CCc2c(CN4CCCC4)noc2-3)cc1,42.9%,,-39.2% (active),15.5%,18%,24.9%,14.9%,26.4%
CC(Nc1c(C#N)cnc2ccc(-c3cnc(N)nc3)cc12)c1ccccc1 (stereo unspecified),9.18% (active),,15.5%,8.42% (active),10.7%,8.61% (active),10.8%,18.2%
CC(=O)c1ccc(Nc2nc(SCC(C)C)nc(-c3ccccc3)c2C#N)cc1,94.5%,,106%,100%,83.7%,105%,112%,117%
N#Cc1c(-c2cccs2)cc(-c2cnccn2)nc1SCC(=O)c1ccc(F)cc1,106%,,93.3%,85.7%,96.6%,117%,99%,96.7%
O=C1[C@@H]2Cc3c([nH]c4ccccc34)[C@H](c3c(Cl)cccc3Cl)N2C(=O)CN1C1CCN(CC2CCCCC2)CC1,,63.2%,73.6%,18.4%,4.3% (active),73.4%,68.7%,10.2%
CCCCCc1ccc(S(=O)(=O)Nc2cccc(-c3csc(NC(=O)CNCCN(C)C)n3)c2)cc1,68.3%,,90.1%,41.3%,55.4%,16.2%,90.2%,87.3%
O=C(NNc1nc2cc(F)c(F)cc2n2c(CN3CC4CNCC4C3)ccc12)c1ncccn1 (stereo unspecified),13.8%,,20.4%,9.66% (active),11.7%,24.7%,19.2%,22.6%
Cc1ccc(NC(=O)N[C@@H](Cc2cc(F)cc(F)c2)C(=O)NC2C(=O)N3C[C@H](O)C[C@H]3C(=O)N3CCCC[C@H]3C(=O)N[C@@H](CO)C(=O)N3C[C@H](C)C[C@H]3C(=O)O[C@H]2C)c(F)c1 (stereo partly specified),32.5%,,23.1%,18.1%,18.1%,31.2%,45.3%,44.6%
COc1cc(-c2nn(C(C)(C)C)cc2-c2ccnc(NCCCNS(=O)(=O)c3ccc(C)cc3)n2)ccc1Cl,84.6%,,92.2%,79.8%,67.4%,115%,94%,93.7%
COC(=O)c1ccc(NC2=C/C(=N/S(=O)(=O)c3ccc(C(=O)O)cc3)c3ccccc3C2=O)cc1,4.9% (active),,-93.1% (active),-58.2% (active),5.32% (active),105%,51.1%,-30% (active)
C=C(C)[C@@H]1CC[C@]2(COCCCNCCC#N)CC[C@]3(C)[C@H](CC[C@@H]4[C@@]5(C)CC[C@H](OCCCNCCC#N)C(C)(C)[C@@H]5CC[C@]43C)[C@@H]12,53.3%,,56.4%,32.5%,24.7%,31.8%,64.4%,64.7%
COc1cc(-c2nn(C(C)(C)C)cc2-c2ccnc(NCCCNS(=O)(=O)c3cccc(F)c3)n2)ccc1Cl,69.5%,,77.9%,71.3%,52.4%,103%,80.3%,89.7%
Nc1ncc(-c2ccc(NS(=O)(=O)c3ccc(Cl)c(Cl)c3)cc2)[nH]1,76.7%,,96.4%,75%,99.3%,91.2%,89.6%,
COc1cc(Nc2c(C#N)cnn3cc(-c4cnn(CC(C)(C)O)c4)cc23)ccc1Cl,45.1%,,38.3%,48%,40.2%,84.8%,19.1%,56.5%
CC(C)(C)c1ccc(C(=O)Nc2sc3c(c2C(N)=O)CCC(O)C3)cc1 (stereo unspecified),28.8%,,32.2%,5.17% (active),26.3%,37.4%,11.7%,7.55% (active)
CCCn1cnc2c(c1=N)C(c1ccc(F)cc1)c1sc3c(C)cccc3c1O2 (stereo unspecified),38.3%,,-58% (active),18.4%,16.7%,57.3%,24.9%,16.4%
C[C@@H](Nc1ncnc2ccc(-c3cnc(Cl)c(NS(C)(=O)=O)c3)cc12)c1ccccc1,9.4% (active),,60.9%,21.3%,61%,70.6%,89.3%,67.7%
CC[C@]12C=CCN3CC[C@@]4(c5cc(NC(=O)COc6cc(O)c7c(=O)cc(-c8ccccc8)oc7c6)c(OC)cc5N(C)[C@H]4[C@@](O)(C(=O)OC)[C@@H]1OC(C)=O)[C@@H]32,-60.5% (active),,-44.7% (active),-44.3% (active),-89.2% (active),-98.2% (active),-82.2% (active),7.84% (active)
Cc1cc(S(=O)(=O)N(C)C)cc(NCC(=O)NC(=O)NCC(C)C)c1C,110%,,98.8%,94.8%,100%,120%,102%,
CC(C)(O)c1cncc(-c2ccc3ncnc(NCc4ccccc4)c3c2)c1,64.2%,,92.3%,,97.8%,92.8%,101%,98.9%
NS(=O)(=O)c1ccc(-n2cc(-c3cccc(NC(=O)c4ccc(N5CCOCC5)c(C(F)(F)F)c4)c3)nn2)cc1,4.61% (active),,62.9%,36.9%,32.5%,66%,25.8%,64.5%
N/C(=N\C(N)=N\c1nc2ccccc2s1)c1ccc2ccccc2c1,79.2%,,88.9%,79.3%,63.5%,116%,59.5%,110%
CC1=NC2=NN3C(=NN2C(c2ccccc2)=C1)N=NC(c1ccc(Br)cc1)=C3c1ccc(Br)cc1,108%,,110%,,117%,112%,104%,96.6%
